Screening data from PubChem.
NPC1 prom act: NPC1 promoter activation; Huh7 NPC1 promoter luciferase reporter, 24 h; Potency, µM (series often up to 9.22 µM), for inactives: at the top dose activation, actives largely listed as activators; actives 2.4% (n = 320,000); AID 485313; note: % of control where 0% means no effect; nearly all actives have a fitted effect of over 60% in size
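Quantitative HTS used a cell-based reporter: Huh7 cells stably bearing the NPC1 promoter upstream of luciferase were treated with compounds for 24 h, and promoter activation was read as luminescence.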
ELG1 genotoxic: induces genotoxicity in HEK293T cells with luciferase-tagged ELG1. HEK293T ELG1-luciferase reporter, luminescence, 16 h. Potency, µM (top dose mostly 46 µM), inactives show at the top dose activity change, positive = activation, most hits filed as activators. actives 1.3% (n = 330,000); note: % of control where 0% means no effect; nearly all actives have a fitted effect of over 60% in size
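DMSO vehicle served as control against compound-treated ELG1-luciferase HEK293T cells; exposure lasted 16 hr at 37 °C and 5% CO2, followed by ONE-Glo luminescence detection after 30 min.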
SMN2 splice enh: enhancers of SMN2 splice variant expression; actives 2.8% (n = 210,000); Potency, µM (titrated, usually from 46.1 µM), for the others: at the top dose activity change, positive = activation, usual class: activators; HEK293 SMN2-luciferase splicing reporter, luminescence, 30-36 h; AID 1458; note: % of control where 0% means no effect; nearly all actives have a fitted effect of over 55% in size
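qHTS luciferase splicing reporter: luminescence rises when SMN2 exon 7 is included in transfected HEK293 cells. Compound exposure lasted 30-36 h at 37C, with 4.5 mM final sodium butyrate as control, followed by a ONE-Glo read.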
Rab9 promoter act: Rab9 promoter activation | Huh7 Rab9 promoter-luciferase reporter, luminescence, 24 h | Potency, µM (doses to about 9.22 µM), inactives show at the top dose activation, negative = inhibition, most hits filed as activators | actives 2.8% (n = 320,000) | AID 485297; note: % of control where 0% means no effect; nearly all actives have a fitted effect of over 60% in size
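Luciferase signal after 10 min detection reagent at ambient indicates Rab9 promoter upregulation; stably transfected Huh7 cells were treated 24 h with compound in DMSO at 37 °C, 5% CO2.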
ELG1 repair inh: blocks ELG1-dependent DNA repair in HEK293T cells | actives 2.3% (n = 330,000) | HEK293T ELG1-luciferase reporter, luminescence, 16 h; DNA damage induced by 5-fluorouridine | Potency, µM (doses to about 46.1 µM), without a hit: at the top dose activity change, negative = inhibition, most hits filed as inhibitors; note: % is set by controls: 0 for no effect and ±100 for the full control effect; nearly all actives have a fitted effect of over 55% in size
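Reporter activity after DNA damage by 5-fluorouridine is monitored. Compound-treated cells incubate 16 hr at 37 °C, then ONE-Glo is added for 30 min before luminescence reading.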
FLuc counter: firefly luciferase modulation, counter-screen for miR-21 project. P08659. purified FLuc, Km substrates, luminescence inhibition. Potency, µM (doses to about 57.5 µM), for inactives: top-dose activity change, negative = inhibition, actives largely listed as inhibitors. actives 6.9% (n = 360,000);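 note: plate controls were vehicle for no effect and reference inhibitor for full effect; nearly all actives have a fitted effect of over 55% in size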
Target sequence (P08659 whole entry, looked up): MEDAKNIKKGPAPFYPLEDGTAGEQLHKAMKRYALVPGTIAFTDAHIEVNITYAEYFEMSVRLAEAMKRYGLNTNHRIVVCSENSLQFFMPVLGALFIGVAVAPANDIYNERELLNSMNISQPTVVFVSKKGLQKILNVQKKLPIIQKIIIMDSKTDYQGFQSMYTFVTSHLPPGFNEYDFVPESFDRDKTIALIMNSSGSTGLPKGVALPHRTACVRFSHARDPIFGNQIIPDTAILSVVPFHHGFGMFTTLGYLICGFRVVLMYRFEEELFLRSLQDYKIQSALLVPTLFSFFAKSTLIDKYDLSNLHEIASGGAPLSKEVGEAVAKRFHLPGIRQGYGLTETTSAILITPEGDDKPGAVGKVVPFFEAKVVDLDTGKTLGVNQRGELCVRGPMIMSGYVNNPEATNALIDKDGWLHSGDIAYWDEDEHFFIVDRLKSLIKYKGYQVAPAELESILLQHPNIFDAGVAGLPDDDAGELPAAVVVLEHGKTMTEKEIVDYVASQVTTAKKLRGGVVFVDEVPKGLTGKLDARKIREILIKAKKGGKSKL
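Biochemical qHTS of compounds, final roughly 60 µM downward over six points, against 10 nM purified firefly luciferase using Km concentrations of substrates (10 uM D-luciferin, 10 uM ATP) in Tris acetate pH 7.5 buffer; luminescence output.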
An asterisk follows results filed as active; ? = inconclusive; · = no result shown; [ ] = remark or other dose. Only some compounds are listed: those with a hit (about 9.2% of all), similar ones and a draw of the others. Calls come from the whole dose curve; as a rule, active = well fitted curve in the direction sought with a large enough effect; inconclusive = small, poorly fitted or top-dose-only effect, or another doubt; inactive = no such curve, though single readings can be large; an effect the other way counts as inactive or inconclusive. Potency is the fitted concentration of half-maximal effect.

SMILES	NPC1 prom act	ELG1 genotoxic	SMN2 splice enh	Rab9 promoter act	ELG1 repair inh	FLuc counter
COc1cc(OC)cc(C(=O)O/N=C(\N)c2ccccn2)c1	0.891µM*	?	·	0.631µM*	?	6.75µM*
Clc1cccc(N/N=C/c2ccncc2)c1	25.6%	?	?	?	?	16.9µM*
CCN1CCN(c2csc3ccc(Cl)cc3c2=O)CC1	·	·	·	·	·	15.1µM*
Clc1nc(Nc2ccccc2)nc(Nc2ccccc2)n1	0.3%	7.3%	-14.8%	4.7%	5.6%	23.9µM*
COc1ccccc1OCCNC(=O)c1ccc2c(c1)OCCO2	3.16µM*	?	·	2.24µM*	?	?
Cc1ccccc1/C=N/NC(=O)c1ccc(-n2cnnn2)cc1	0.8%	-0.9%	·	-6.2%	-8.6%	?
O=C(Nc1ccc(N2CCCCC2)cc1)c1cncc(Br)c1	3.55µM*	4.0%	?	?	-11.2%	6.01µM*
CC1CCN(S(=O)(=O)c2ccc(C(=O)N3CCCC(C(F)(F)F)C3)cc2)CC1 (stereo not given)	-5.3%	-5.1%	·	-6.8%	-13.9%	-1.9%
Cc1cccnc1Nc1nc(-c2ccc(O)cc2)cs1	?	?	25.1µM*	3.55µM*	?	6.75µM*
Cc1c(NC(=O)c2cccc(NC(=O)Cc3ccc(Cl)cc3)c2)c(=O)n(-c2ccccc2)n1C	-0.8%	0.2%	·	-0.8%	-28.0%	-5.3%
NC(=O)C1CCN(c2nc(-c3ccccc3F)cs2)CC1	0.794µM*	?	·	0.316µM*	?	?
CCC(C)(C)c1ccc(OCCCC[n+]2ccc(C)cc2)c(C(C)(C)CC)c1	-22.6%	-6.0%	-74.6%	-17.3%	10.3µM*	1.7%
Oc1c(C=Nc2ccc(Cl)cn2)sc2ccccc12	?	5.8µM*	·	?	?	0.338µM*
COc1cccc(C(=O)/C=C/Nc2ccc(S(=O)(=O)Nc3ccc(C(C)=O)cc3)cc2)c1	-0.6%	11.2%	·	0.4%	-0.2%	?
O=C(CSCc1ccco1)c1ccc(Cl)s1	2.82µM*	7.0%	8.6%	?	?	6.75µM*
CC(C)C1/C(=N/O)CC(c2ccccc2)NC1c1ccccc1 (stereo not given)	-1.0%	-13.7%	·	1.3%	16.4µM*	-3.2%
CCCS/C(N)=N/N=C/c1ccccc1O	2.82µM*	3.16µM*	11.2µM*	2.51µM*	?	9.53µM*
COc1ccc2[nH]c(C(=O)Nc3ncc(C)cc3Br)cc2c1	-0.2%	-0.3%	·	14.1%	-19.6%	19µM*
Cc1ccc(-n2c(SCc3nc(-c4ccccc4C)no3)nnc2-c2ccncc2)cc1C	·	·	?	·	·	2.2%
Cc1cn([C@H]2C[C@H](O)[C@@H](CCC(=O)NCCN3CCCCC3)O2)c(=O)[nH]c1=O	·	4.3%	·	·	3.4%	·
O=[N+]([O-])c1nn(-c2ccc3c(c2)OCCO3)n(O)c1=NCCC1=CCCCC1	?	?	?	3.55µM*	?	?
O=C(NNC(=O)c1cc2ccccc2cc1O)c1cccs1	3.16µM*	?	·	3.55µM*	?	12µM*
COc1ccccc1CNC(=O)c1cccc(NC(=O)c2ccccc2)c1	0.6%	-8.6%	-3.3%	1.6%	?	?
COc1cccc(CNc2ccc3c(c2)nc(C)n3C)c1OC	?	?	·	?	9.1%	23.9µM*
Cc1cccc(CC(=O)Nc2ccc3nc(N4CCC(C)CC4)cc(C)c3c2)c1	·	·	-26.2%	·	·	3.3%
SMILES	NPC1 prom act	ELG1 genotoxic	SMN2 splice enh	Rab9 promoter act	ELG1 repair inh	FLuc counter
Cc1cc(-c2ccc(S(=O)(=O)N3CCCCC3)s2)on1	-1.2%	-1.7%	·	1.4%	-0.8%	-0.3%
COc1cc(/C=C2/SC(=O)NC2=O)ccc1OC(=O)c1ccco1	-0.4%	6.9%	·	9.5%	-1.5%	16.9µM*
Cc1c(C(=O)Nc2ccccc2F)sc2ncn(CC(=O)N3CCCCC3)c(=O)c12	-2.4%	0.1%	·	0.5%	2.9%	-2.5%
CCN(CC)c1ccc(C(=O)NNC(=O)c2cccn2C)cc1	?	?	·	3.55µM*	?	?
COC(=O)Nc1ccc(OCc2ccccc2)cc1	?	?	12.6µM*	2.82µM*	?	-0.5%[2.3 µM]
COc1cc(C(=O)N/N=C/c2cn(Cc3ccccc3)c3ccccc23)ccc1O	2.0%	1.2%	·	-0.4%	-0.1%	16.9µM*
COC(=O)c1ccc(C(NC(=O)OCc2ccccc2)/C(=C/[C@@H](C)C(=O)NCCF)c2cccnc2)cc1 (stereo not given in full)	·	·	-5.5%	·	·	·
CN(C(=S)Oc1ccc(C(=O)Nc2ccccc2)cc1)c1ccccc1	-3.4%	-0.5%	-56.9%	-10.2%	18.4µM*	-12.0%
Cc1ccc(NCc2ccccc2-c2nnc(-c3ccccc3Cl)o2)c(C)c1	·	·	11.5%	·	·	?
O=C(NNC(=O)c1ccc2ccccc2c1O)c1cccs1	11.7%	8.4%	·	15.0%	?	26.9µM*
O=C(Nc1ccccc1)NC1CCCCC1	21.3%	22.5%	?	?	?	?
O=C(NCc1nnc(SCC(=O)N2CCOCC2)o1)c1ccccc1F	0.2%	1.7%	-52.3%	-7.6%	-10.4%	-1.6%
CCOC(=O)c1c(C)nc2c(c1-c1ccccc1)C(=O)c1ccccc1-2	1.2%	-1.8%	-9.6%	-3.1%	?	-15.4%
C/C(=N\NC(=O)c1ccc(F)cc1)c1cccc(NC(=O)c2ccco2)c1	20.4%	2.1%	2.8%	29.9%	2.7%	4.78µM*
Cn1cc(/C=N/Nc2ccccc2)c2ccccc21	14.4%	?	?	?	3.6%	13.5µM*
Cc1cc(-c2ccc(C)c(S(=O)(=O)N(C)c3ccc(C)c(C)c3)c2)on1	·	·	·	·	·	-1.0%
Cc1n[nH]c(=S)n1/N=C/c1ccc(OCc2ccc(Cl)cc2Cl)cc1	19.0%	13.4%	?	10.2%	?	?
CCCn1c(SC2C(=O)CC(C)(C)CC2=O)nc2c1c(=O)n(C)c(=O)n2C	-7.8%	2.4%	-8.3%	6.6%	21.8%	1.0%
Cc1ccc(NC(=O)CNC(=O)Cc2cccc3ccccc23)nc1	0.8%	-4.2%	·	-0.4%	22.9%	-5.2%
C(=N\Nc1ncnc2sc3c(c12)CCC3)/c1cccs1	-7.2%	-6.3%	-47.1%	-1.1%	?	-19.5%
